# Measurements: the supplement of paper PMC4466140
# Experiments:
# Test in all cases: SPOT peptide array binding signal intensity (averaged, normalized) (arbitrary units (background-subtracted, floor 0; scale differs between SH3 domains)); higher = stronger binding of the SH3 domain to the peptide
# AgAbp1 = molecular target: AgAbp1
# Outline: (§1)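 To measure binding, SH3 domains from four yeast species were fused to GST, expressed in E. coli BL21(DE3) and purified on glutathione Sepharose. Each domain was incubated at 10 μg/ml overnight at 4°C on cellulose membranes with synthetic 15-mer peptides whose cysteines were replaced by serines. Anti-GST antibody, an HRP anti-mouse secondary and luminol were used for detection, and images were quantified with Genespotter. Reported binding signal is normalized, background-subtracted spot intensity averaged over replicates, in arbitrary units that differ between domains.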
# AgBbc1 = molecular target: AgBbc1
# Outline: as §1
# AgBem1-D1 = molecular target: AgBem1-D1
# Outline: as §1
# AgBzz1-D1 = molecular target: AgBzz1-D1
# Outline: as §1
# AgBzz1-D2 = molecular target: AgBzz1-D2
# Outline: as §1
# AgCyk3 = molecular target: AgCyk3
# Outline: as §1
# AgFus1 = molecular target: AgFus1
# Outline: as §1
# AgHof1 = molecular target: AgHof1
# Outline: as §1
# AgHse1 = molecular target: AgHse1
# Outline: as §1
# AgLsb1 = molecular target: AgLsb1
# Outline: as §1
# AgLsb4 = molecular target: AgLsb4
# Outline: as §1
# AgMyo5 = molecular target: AgMyo5
# Outline: as §1
# AgNbp2 = molecular target: AgNbp2
# Outline: as §1
# AgRvs167 = molecular target: AgRvs167
# Outline: as §1
# AgSho1 = molecular target: AgSho1
# Outline: as §1
# AgSla1-D1-D2 = molecular target: AgSla1-D1-D2
# Outline: as §1
# AgSla1-D3 = molecular target: AgSla1-D3
# Outline: as §1
# CaAbp1-D1 = molecular target: CaAbp1-D1
# Outline: as §1
# CaAbp1-D2 = molecular target: CaAbp1-D2
# Outline: as §1
# CaBbc1 = molecular target: CaBbc1
# Outline: as §1
# CaBem1-D1 = molecular target: CaBem1-D1
# Outline: as §1
# CaBzz1-D1 = molecular target: CaBzz1-D1
# Outline: as §1
# CaBzz1-D2 = molecular target: CaBzz1-D2
# Outline: as §1
# CaCyk3 = molecular target: CaCyk3
# Outline: as §1
# CaFus1 = molecular target: CaFus1
# Outline: as §1
# CaHof1 = molecular target: CaHof1
# Outline: as §1
# CaHse1 = molecular target: CaHse1
# Outline: as §1
# CaLsb1 = molecular target: CaLsb1
# Outline: as §1
# CaLsb4 = molecular target: CaLsb4
# Outline: as §1
# CaMyo5 = molecular target: CaMyo5
# Outline: as §1
# SpBzz1-D2 = molecular target: SpBzz1-D2
# Outline: as §1
# SpCyk3 = molecular target: SpCyk3
# Outline: as §1
# SpHof1 = molecular target: SpHof1
# Outline: as §1
# SpHof1-2 = molecular target: SpHof1-2
# Outline: as §1
# SpHof1-3 = molecular target: SpHof1-3
# Outline: as §1
# SpHse1 = molecular target: SpHse1
# Outline: as §1
# SpLsb1 = molecular target: SpLsb1
# Outline: as §1
# SpLsb4 = molecular target: SpLsb4
# Outline: as §1
# SpMyo1 = molecular target: SpMyo1
# Outline: as §1
# SpNbp2 = molecular target: SpNbp2
# Outline: as §1
# SpPex13 = molecular target: SpPex13
# Outline: as §1
# SpRvs167 = molecular target: SpRvs167
# Outline: as §1
# SpSla1-D1-D2 = molecular target: SpSla1-D1-D2
# Outline: as §1
# SpSla1-D3 = molecular target: SpSla1-D3
# Outline: as §1
# CaNbp2 = molecular target: CaNbp2
# Outline: as §1
# CaRvs167 = molecular target: CaRvs167
# Outline: as §1
# CaRvs167-3 = molecular target: CaRvs167-3
# Outline: as §1
# CaSho1 = molecular target: CaSho1
# Outline: as §1
# CaSla1-D1-D2 = molecular target: CaSla1-D1-D2
# Outline: as §1
# CaSla1-D3 = molecular target: CaSla1-D3
# Outline: as §1
# ScAbp1 = molecular target: ScAbp1
# Outline: as §1
# ScBbc1 = molecular target: ScBbc1
# Outline: as §1
# ScBem1-D1 = molecular target: ScBem1-D1
# Outline: as §1
# ScBzz1-D1 = molecular target: ScBzz1-D1
# Outline: as §1
# ScBzz1-D2 = molecular target: ScBzz1-D2
# Outline: as §1
# ScCyk3 = molecular target: ScCyk3
# Outline: as §1
# ScFus1 = molecular target: ScFus1
# Outline: as §1
# ScHof1 = molecular target: ScHof1
# Outline: as §1
# ScHse1 = molecular target: ScHse1
# Outline: as §1
# ScLsb1 = molecular target: ScLsb1
# Outline: as §1
# ScLsb2 = molecular target: ScLsb2
# Outline: as §1
# ScLsb3 = molecular target: ScLsb3
# Outline: as §1
# ScLsb4 = molecular target: ScLsb4
# Outline: as §1
# ScMyo3 = molecular target: ScMyo3
# Outline: as §1
# ScMyo5 = molecular target: ScMyo5
# Outline: as §1
# ScNbp2 = molecular target: ScNbp2
# Outline: as §1
# ScPex13 = molecular target: ScPex13
# Outline: as §1
# ScRvs167 = molecular target: ScRvs167
# Outline: as §1
# ScSho1 = molecular target: ScSho1
# Outline: as §1
# ScSla1-D1-D2 = molecular target: ScSla1-D1-D2
# Outline: as §1
# ScSla1-D3 = molecular target: ScSla1-D3
# Outline: as §1
# SpAbp1-D1 = molecular target: SpAbp1-D1
# Outline: as §1
# SpBbc1 = molecular target: SpBbc1
# Outline: as §1
# SpBzz1-D1 = molecular target: SpBzz1-D1
# Outline: as §1
binder,measurement,setting,value
ATKSASPTLPTRRSR,SPOT peptide array binding signal intensity,AgAbp1,938
same,SPOT peptide array binding signal intensity,AgBbc1,899
same,SPOT peptide array binding signal intensity,AgBem1-D1,133
same,SPOT peptide array binding signal intensity,AgBzz1-D1,99.5
same,SPOT peptide array binding signal intensity,AgBzz1-D2,45
same,SPOT peptide array binding signal intensity,AgCyk3,2
same,SPOT peptide array binding signal intensity,AgFus1,28
same,SPOT peptide array binding signal intensity,AgHof1,180
same,SPOT peptide array binding signal intensity,AgHse1,114
same,SPOT peptide array binding signal intensity,AgLsb1,18.5
same,SPOT peptide array binding signal intensity,AgLsb4,1800
same,SPOT peptide array binding signal intensity,AgMyo5,5.5
same,SPOT peptide array binding signal intensity,AgNbp2,39.5
same,SPOT peptide array binding signal intensity,AgRvs167,192
same,SPOT peptide array binding signal intensity,AgSho1,≤ 0
same,SPOT peptide array binding signal intensity,AgSla1-D1-D2,74.5
same,SPOT peptide array binding signal intensity,AgSla1-D3,11.8
same,SPOT peptide array binding signal intensity,CaAbp1-D1,434
same,SPOT peptide array binding signal intensity,CaAbp1-D2,1090
same,SPOT peptide array binding signal intensity,CaBbc1,986
same,SPOT peptide array binding signal intensity,CaBem1-D1,51
same,SPOT peptide array binding signal intensity,CaBzz1-D1,223
same,SPOT peptide array binding signal intensity,CaBzz1-D2,195
same,SPOT peptide array binding signal intensity,CaCyk3,56
same,SPOT peptide array binding signal intensity,CaFus1,35
same,SPOT peptide array binding signal intensity,CaHof1,4
same,SPOT peptide array binding signal intensity,CaHse1,8.75
same,SPOT peptide array binding signal intensity,CaLsb1,0.75
same,SPOT peptide array binding signal intensity,CaLsb4,6350
same,SPOT peptide array binding signal intensity,CaMyo5,6
PPIPIVPSSPAPPLP,SPOT peptide array binding signal intensity,SpBzz1-D2,≤ 0
same,SPOT peptide array binding signal intensity,SpCyk3,≤ 0
same,SPOT peptide array binding signal intensity,SpHof1,≤ 0
same,SPOT peptide array binding signal intensity,SpHof1-2,≤ 0
same,SPOT peptide array binding signal intensity,SpHof1-3,≤ 0
same,SPOT peptide array binding signal intensity,SpHse1,26.8
same,SPOT peptide array binding signal intensity,SpLsb1,≤ 0
same,SPOT peptide array binding signal intensity,SpLsb4,≤ 0
same,SPOT peptide array binding signal intensity,SpMyo1,1080
same,SPOT peptide array binding signal intensity,SpNbp2,≤ 0
same,SPOT peptide array binding signal intensity,SpPex13,≤ 0
same,SPOT peptide array binding signal intensity,SpRvs167,≤ 0
same,SPOT peptide array binding signal intensity,SpSla1-D1-D2,≤ 0
same,SPOT peptide array binding signal intensity,SpSla1-D3,≤ 0
HAPPLPPTAPPPPSL,SPOT peptide array binding signal intensity,AgAbp1,≤ 0
same,SPOT peptide array binding signal intensity,AgBbc1,≤ 0
same,SPOT peptide array binding signal intensity,AgBem1-D1,≤ 0
same,SPOT peptide array binding signal intensity,AgBzz1-D1,≤ 0
same,SPOT peptide array binding signal intensity,AgBzz1-D2,≤ 0
same,SPOT peptide array binding signal intensity,AgCyk3,≤ 0
same,SPOT peptide array binding signal intensity,AgFus1,≤ 0
same,SPOT peptide array binding signal intensity,AgHof1,26.5
same,SPOT peptide array binding signal intensity,AgHse1,≤ 0
same,SPOT peptide array binding signal intensity,AgLsb1,≤ 0
same,SPOT peptide array binding signal intensity,AgLsb4,≤ 0
same,SPOT peptide array binding signal intensity,AgMyo5,2230
same,SPOT peptide array binding signal intensity,AgNbp2,≤ 0
same,SPOT peptide array binding signal intensity,AgRvs167,≤ 0
same,SPOT peptide array binding signal intensity,AgSho1,≤ 0
same,SPOT peptide array binding signal intensity,AgSla1-D1-D2,≤ 0
same,SPOT peptide array binding signal intensity,AgSla1-D3,≤ 0
same,SPOT peptide array binding signal intensity,CaAbp1-D1,≤ 0
same,SPOT peptide array binding signal intensity,CaAbp1-D2,2
same,SPOT peptide array binding signal intensity,CaBbc1,≤ 0
same,SPOT peptide array binding signal intensity,CaBem1-D1,≤ 0
same,SPOT peptide array binding signal intensity,CaBzz1-D1,2
same,SPOT peptide array binding signal intensity,CaBzz1-D2,6
same,SPOT peptide array binding signal intensity,CaCyk3,≤ 0
same,SPOT peptide array binding signal intensity,CaFus1,≤ 0
same,SPOT peptide array binding signal intensity,CaHof1,≤ 0
same,SPOT peptide array binding signal intensity,CaHse1,1.5
same,SPOT peptide array binding signal intensity,CaLsb1,≤ 0
same,SPOT peptide array binding signal intensity,CaLsb4,≤ 0
same,SPOT peptide array binding signal intensity,CaMyo5,792
same,SPOT peptide array binding signal intensity,CaNbp2,≤ 0
same,SPOT peptide array binding signal intensity,CaRvs167,≤ 0
same,SPOT peptide array binding signal intensity,CaRvs167-3,≤ 0
same,SPOT peptide array binding signal intensity,CaSho1,≤ 0
same,SPOT peptide array binding signal intensity,CaSla1-D1-D2,≤ 0
same,SPOT peptide array binding signal intensity,CaSla1-D3,≤ 0
same,SPOT peptide array binding signal intensity,ScAbp1,≤ 0
same,SPOT peptide array binding signal intensity,ScBbc1,≤ 0
same,SPOT peptide array binding signal intensity,ScBem1-D1,≤ 0
same,SPOT peptide array binding signal intensity,ScBzz1-D1,≤ 0
same,SPOT peptide array binding signal intensity,ScBzz1-D2,≤ 0
same,SPOT peptide array binding signal intensity,ScCyk3,≤ 0
same,SPOT peptide array binding signal intensity,ScFus1,≤ 0
same,SPOT peptide array binding signal intensity,ScHof1,40.5
same,SPOT peptide array binding signal intensity,ScHse1,≤ 0
same,SPOT peptide array binding signal intensity,ScLsb1,≤ 0
same,SPOT peptide array binding signal intensity,ScLsb2,≤ 0
same,SPOT peptide array binding signal intensity,ScLsb3,≤ 0
same,SPOT peptide array binding signal intensity,ScLsb4,≤ 0
same,SPOT peptide array binding signal intensity,ScMyo3,1750
same,SPOT peptide array binding signal intensity,ScMyo5,2000
same,SPOT peptide array binding signal intensity,ScNbp2,≤ 0
same,SPOT peptide array binding signal intensity,ScPex13,≤ 0
same,SPOT peptide array binding signal intensity,ScRvs167,≤ 0
same,SPOT peptide array binding signal intensity,ScSho1,≤ 0
same,SPOT peptide array binding signal intensity,ScSla1-D1-D2,≤ 0
same,SPOT peptide array binding signal intensity,ScSla1-D3,1.75
same,SPOT peptide array binding signal intensity,SpAbp1-D1,≤ 0
same,SPOT peptide array binding signal intensity,SpBbc1,1.5
same,SPOT peptide array binding signal intensity,SpBzz1-D1,148
same,SPOT peptide array binding signal intensity,SpBzz1-D2,≤ 0
same,SPOT peptide array binding signal intensity,SpCyk3,≤ 0
same,SPOT peptide array binding signal intensity,SpHof1,≤ 0
same,SPOT peptide array binding signal intensity,SpHof1-2,≤ 0
same,SPOT peptide array binding signal intensity,SpHof1-3,≤ 0
same,SPOT peptide array binding signal intensity,SpHse1,≤ 0
same,SPOT peptide array binding signal intensity,SpLsb1,≤ 0
same,SPOT peptide array binding signal intensity,SpLsb4,≤ 0
same,SPOT peptide array binding signal intensity,SpMyo1,1320
same,SPOT peptide array binding signal intensity,SpNbp2,≤ 0
same,SPOT peptide array binding signal intensity,SpPex13,≤ 0
same,SPOT peptide array binding signal intensity,SpRvs167,2.67
same,SPOT peptide array binding signal intensity,SpSla1-D1-D2,7
same,SPOT peptide array binding signal intensity,SpSla1-D3,≤ 0
